# Laboratory results reported in PubChem BioAssay.
# Values without a mark were called inactive. No rule for the calls is given here.
# Target: Pantothenate synthetase (Mycobacterium tuberculosis (strain ATCC 25618 / H37Rv)) (UniProt P9WIL5)
# Experiment: Coupled enzyme confirmation of inhibitors against recombinant Mtb PanC (AID 375);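 also: 0% = full reaction with vehicle and 100% = no enzyme background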
# Details: coupled enzyme assay; at 10 µM, hits give high values
# Sequence of Pantothenate synthetase (Mycobacterium tuberculosis (strain ATCC 25618 / H37Rv)) (P9WIL5 whole entry, looked up): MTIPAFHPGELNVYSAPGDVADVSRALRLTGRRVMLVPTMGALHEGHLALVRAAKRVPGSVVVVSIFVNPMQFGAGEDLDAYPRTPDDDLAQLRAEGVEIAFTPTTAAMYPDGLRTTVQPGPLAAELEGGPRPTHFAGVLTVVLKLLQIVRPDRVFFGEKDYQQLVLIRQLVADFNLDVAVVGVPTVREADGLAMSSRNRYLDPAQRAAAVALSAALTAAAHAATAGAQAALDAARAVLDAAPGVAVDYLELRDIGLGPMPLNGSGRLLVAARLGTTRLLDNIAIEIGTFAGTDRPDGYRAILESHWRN
row,Structure (SMILES),inhibition
1,CCN(CC)C(=O)CSC1=C(C#N)C(c2ccco2)C(C(=O)OCCOC)=C(C)N1 (stereo not given),0%
2,COc1ccc(S(=O)(=O)N(C)c2ccc(C(=O)N3CCOCC3)cc2)cc1,0%
3,CC(=O)NC(Cc1ccccc1)C(=O)NC1CCN(C(=O)c2cnccn2)CC1 (stereo not given),0%
4,O=C(CSc1nnc(COc2ccc(Cl)cc2)o1)N1CCN(c2ccccc2)CC1,0%
5,Nc1nc(SCCOc2ccccc2)n[nH]1,0%
6,O=C(NCCCN1CCCC1=O)C1CCN(S(=O)(=O)N2CCOCC2)CC1,0%
7,CCOC(=O)Cn1c(S(=O)(=O)Cc2ccccc2)nc2ccccc21,0%
8,O=C(Nc1ccc2nc(-c3cccs3)[nH]c2c1)c1ccco1,0%
9,COC1CCCCC1Nc1cccc(SC)c1 (stereo not given),0%
10,CCOC(=O)C1=C(C)Nc2nnnn2C1c1ccc(OC)c(Br)c1 (stereo not given),1%
11,Cc1ccc(NC(=O)C2CC=CCC2C(=O)N2CCCCC2)cc1 (stereo not given),0%
12,CC1(C)Cc2c(c(=S)nc(-c3ccccc3)n2CCO)CO1,9%
13,COc1cccc(C2=NOC(C(=O)N3CCc4ccccc4C3)C2)c1 (stereo not given),0%
14,Nc1nc(Cl)nc2c1ncn2[C@@H]1O[C@H](CO)[C@@H](O)[C@H]1O,3%
15,CCOC(=O)CSc1nc(C)c(C(=O)OCC)s1,0%
16,Cc1cccc2cc(CN(CCN3CCCC3)C(=O)NC3CCCCC3)c(=O)[nH]c12,0%
17,Clc1ccc(-n2nnnc2Sc2ncnc3sccc23)cc1,0%
18,CCn1c(Cc2ccccc2)nnc1SCC(=O)Nc1ccc(N2CCOCC2)c(Cl)c1,6%
19,CC(C)(C)NS(=O)(=O)c1ccc(CCC(=O)O)cc1,0%
20,Cc1nc(SCC(=O)c2c[nH]c3ccccc23)n[nH]1,4%
